GCN5L2 inh: GCN5L2 (KAT2A) acetyltransferase inhibition | GCN5L2 HAT assay, ThioGlo1 CoA-SH fluorescence | Potency, µM (doses to about 58.9 µM), most hits filed as inhibitors | 0.21% of 390,000 active
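qHTS, 1536-well. 20nM enzyme, pH 7.5 HEPES/EDTA/Tween-20 buffer; 15 min compound preinc., RT. Start: 75uM H3(1-25), 70uM AcCoA, 50uM ThioGlo1. Read Ex340/Em540 at t=0 (autofluorescence flag) and t=20 min.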
HP1b binding inh: blocks HP1-beta chromodomain binding to methylated histone tails; P83916; AlphaScreen HP1-beta / biotin-H3K9me3 peptide binding; Potency, µM (highest dose often 114 µM), actives largely listed as inhibitors; 0.56% of 390,000 active; further: nearly all actives have a fitted effect of over 70% in size
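AlphaScreen: HP1-beta (50 nM) preformed 30 min with biotin-H3(1-18)K9me3 peptide (50 nM) in PBS pH 7.4, 0.01% Tween-20. Compound added for 30 min at RT, then streptavidin donor/nickel chelate acceptor beads (10 ug/mL) for 30 min.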
JMJD2A Tudor: blocks the human JMJD2A Tudor domain. Potency, µM (doses to about 114 µM), actives largely listed as inhibitors. 4.4% of 390,000 active. AID 504339. AlphaScreen JMJD2A-Tudor / H3K4me3 peptide binding; further: nearly all actives have a fitted effect of over 50% in size
BAZ2B inh: inhibitors of human BAZ2B bromodomain; AlphaScreen BAZ2B-H3K14Ac peptide displacement; 4.4% of 360,000 active; AID 504333; Q9UIF8; Potency, µM (series often up to 114 µM), usual class: inhibitors; further: nearly all actives have a fitted effect of over 60% in size
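Complex of BAZ2B and biotin-H3K14Ac (50 nM apiece) forms over 30 min at RT, then faces library compounds up to 110 uM for another 30 min; AlphaScreen beads added, 20 min dark incubation, luminescence read.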
PI5P4Ka inh: blocks human PI5P4K alpha kinase activity. 1.2% of 330,000 active. PI5P4Kalpha enzyme, ADP-Glo luminescence, 60 min; active compounds read low. max response, %. P48426; active means max response of -50% or lower; inconclusive means between -30% and -50%; inactive means -30% or higher; further: value at the top dose of about 77 µM
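Reactions run in 0.038 M HEPES pH 7.4, 0.28 mM EGTA, 0.1% CHAPS and 5% DMSO, with PI5P4Kalpha, substrate, compound and 5 microM ATP final, one hour at room temperature. Readout is ADP-Glo luminescence.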
PLK1 PBD inh: blocks phosphopeptide binding to human PLK1 polo-box domain; P53350; Plk1 PBD binding of FITC phosphopeptide, fluorescence polarization; Potency, µM, hits mostly inhibitors; 2.8% of 360,000 active; further: series mostly up to about 57 µM; nearly all actives have a fitted effect of over 65% in size
Hits are given with their value; i = inactive; ? = inconclusive; nt = no result given; [ ] = dose if it differs, or a comment. In the library only some 7% were active in any assay of this set; here they are far more common. Unless noted, the call rests on the fitted dose curve; in most records, active means well fitted curve in the direction sought with a large enough effect; inconclusive means small, poorly fitted or top-dose-only effect, or another doubt; inactive means no such curve, though single readings can be large; an effect the other way counts as inactive or inconclusive.

SMILES	GCN5L2 inh	HP1b binding inh	JMJD2A Tudor	BAZ2B inh	PI5P4Ka inh	PLK1 PBD inh
CN1C(=O)N(CC(=O)N2CCN(S(=O)(=O)Cc3ccccc3)CC2)C(=O)C12CCCCC2	i	i	i	i	i	i
O=S(=O)(NCc1ccccn1)c1ccccc1	i	i	8.91µM	i	i	i
Cc1ccc(COC(=O)CCCN=C2NS(=O)(=O)c3ccccc32)cc1	i	i	i	i	i	i
Cc1cc(C)c(OCC(O)CNC(C)(C)C)c(C)c1 (stereo not drawn)	i	i	i	i	i	24µM
O=c1c(Cl)c(Nc2cccc(Cl)c2)cnn1-c1nc2ccccc2s1	i	i	i	i	i	i
CCOC(=O)C1=C(COC(=O)c2cccnc2SC)NC(=O)NC1C (stereo not drawn)	i	i	i	nt	i	i
O=C1NC(=S)S/C1=C\c1ccc(SCc2ccccc2)o1	i	?	25µM	50µM	-77	27µM
Cc1ccccc1Nc1nc(CSc2nnc(-c3ccoc3C)n2C)cs1	i	i	i	?	i	i
COc1cc(CN2CCC(Cc3ccccc3)CC2)cc(OC)c1OC	i	?	25µM	79µM	i	i
NC(=O)c1cc(-c2ccccc2)nc(N2CCOCC2)n1	i	i	i	i	i	i
COC(=O)c1c[nH]n2c(=O)cc(CCl)nc12	i	i	79.4µM	?	nt	i
CSc1nnc2c3c4c(sc3nc(-n3nc(C)cc3C)n12)COC(C)(C)C4	i	i	i[11.4 µM]	i	?	3.36µM
CCOC(=O)C1=C(C)N(CCCCCC(=O)O)C(=O)NC1c1ccc(Br)cc1 (stereo not drawn)	i	i	?	i	i	i
O=[N+]([O-])c1ccccc1/C=N/OCc1ccccc1	i	i	i	i	i	i
COc1ccc(NC(=O)CN2CCC(NC(=O)C3CCCCC3)CC2)cc1	i	i	i	i	i	i
CC(C)(C)c1cc[n+](C2=C([O-])c3ccccc3C(=O)/C2=N\S(=O)(=O)c2cccs2)cc1	i	i	i	i	i	i
CCc1ccc(-c2nn(CC(=O)NC3CCCC3)c3c2cnc2ccc(F)cc23)cc1	i	i	i	i	nt	nt
Cc1cccc(CCN2CCN=C2N(C)C)c1	i	i	i	i	i	i
CCn1c(/C=C/c2ccc(O)c(O)c2)nc2ccccc2c1=O	i	?	56.2µM	70.8µM	?	i
O=C(COc1ccc(Cl)cc1Cl)Nc1cccc(-c2ccc(N3CCOCC3)nn2)c1	i	?	i	i	i	i
C=Cc1ccc(Cn2c(C(=O)O)c(CNCc3ccccc3)c3ccc(C)cc32)cc1	i	i	?	50µM	nt	nt
CCOC(=O)c1cnc(Nc2nc3ccccc3o2)nc1CN1CCN(C)CC1	i	i	?	79µM	i	i
COc1cc(-c2nn3c(Cc4ccccc4)nnc3s2)cc(OC)c1OC	i	i	i	i	nt	26.7µM
CC(/C=N/n1c(-c2cc(C)[nH]n2)n[nH]c1=S)=C\c1ccccc1	i	i	?	i	i	i
CCOC(=O)c1sc2nc3c(SCC(=O)O)cc(C(=O)c4ccccc4O)cn3c(=O)c2c1C	i	?	10µM	16µM	i	i
SMILES	GCN5L2 inh	HP1b binding inh	JMJD2A Tudor	BAZ2B inh	PI5P4Ka inh	PLK1 PBD inh
O=S(=O)(Nc1ccccc1)c1ccc(NS(=O)(=O)c2c(F)cccc2F)cc1	i	i	i	i	i	i
Cc1cc(NO)nc(-c2ccc(Br)cc2)n1	i	?	20µM	nt	nt	i
COc1cccc(C2=N/C(=C\N(C)C)C(=O)O2)c1	i	?	i[11.4 µM]	i	i	17µM
CCCCCCC(=O)Nc1c2c(nc3ccccc13)N(C)CC2	nt	i	i	?	i	i
Cc1nc2c(C(=O)NCCC3=CCCCC3)c[nH]n2c(=O)c1Cl	i	i	i	i	nt	23.8µM
CCCn1c2ccccc2c2cnn(CC(=O)NCCc3ccc(OCC)cc3)c(=O)c21	i	i	i	i	nt	nt
Cc1c(C(=O)NC(=S)Nc2ccc3c4c(cccc24)CC3)cccc1[N+](=O)[O-]	i	i	i	i	i	i
O=C1NC(=Nc2ccc3ccccc3c2)S/C1=C/c1ccco1	?	i	?	20µM	-55	i
O=C(NCc1ccco1)c1csc(Nc2ccccc2Cl)n1	i	i	i	?	nt	i
COc1ccc(OC)c(-c2csc(NC(=O)Cc3ccc(F)cc3)n2)c1	i	i	?	i	i	i
O=C(O)CCNc1ccc(NCCC(=O)O)c2c1C(=O)c1ccccc1C2=O	i	14µM	22µM	11µM	-68	?
O=C(O)c1ccccc1C(=O)c1cccc2c(Br)cccc12	nt	i	i	nt	i	i
CC1=NN(C(N)=S)C(=O)C1N=Nc1c(Br)cc(Br)cc1Br (stereo not drawn)	i	i	56µM	28µM	?	24µM
Cc1nn(S(=O)(=O)c2ccc(C(C)C)cc2)c(C)c1S(=O)(=O)N1CCOCC1	i	i	79µM	?	i	i
O=[N+]([O-])c1cccc(-c2nnc3cccc(Cl)n23)c1	i	i	i	i	i	i
O=C(O)c1ccc(N=c2oc3cc(O)ccc3cc2C(=O)NCc2ccccc2)cc1	i	i	?	?	-78	?
c1ccc(-c2ccccc2OCCCN2CCCCCC2)cc1	i	?	20µM	56µM	i	i
O=C1c2cccc(NCCNCCO)c2C(=O)c2cccc(NCCNCCO)c21	nt	?	35µM	nt	i	i
O=C(CCCn1c(=O)c2sccc2n(Cc2cccc(Cl)c2)c1=O)NCc1ccc2c(c1)OCO2	i	i	i	i	nt	nt
COC(=O)c1ccc2nc(NC(=O)CCS(=O)(=O)c3ccccc3)sc2c1	i	i	i	i	i	i
Cc1ccc(NC(=O)CC2S/C(=N/N=C3/NC(=O)CS3)NC2=O)cc1 (stereo not drawn)	i	i	?	56.2µM	i	i
CCN1CCCC1=O	i	nt	nt	nt	nt	nt
Cc1ccc(NC(=O)/C(=C\c2ccc([N+](=O)[O-])cc2)NC(=O)c2ccccc2)cc1	i	i	i	i	i	i
CSc1cc2c(s1)c1cnn(Cc3cccc(N)c3)c(=O)c1n2C	nt	nt	3.5µM	nt	nt	nt
Nc1ccc2nc(-c3ccc(N)c(Cl)c3)[nH]c2c1	?	i	?	?	-63	i
COc1cc(-c2nc3n(c(=O)c2C#N)CCS3)cc(OC)c1OC	i	i	i	i	i	i
